AmpC nodet inh: inhibitors of E. coli AmpC beta-lactamase without detergent; P00811; AmpC nitrocefin hydrolysis, absorbance 480 nm, no detergent; Potency, µM (titrated, usually from 28.7 µM), for inactives: at the highest dose activity change, negative = inhibition; hit rate 1.8% among 71,000; further: % of control where 0% means no effect
Target sequence (P00811 whole entry, looked up): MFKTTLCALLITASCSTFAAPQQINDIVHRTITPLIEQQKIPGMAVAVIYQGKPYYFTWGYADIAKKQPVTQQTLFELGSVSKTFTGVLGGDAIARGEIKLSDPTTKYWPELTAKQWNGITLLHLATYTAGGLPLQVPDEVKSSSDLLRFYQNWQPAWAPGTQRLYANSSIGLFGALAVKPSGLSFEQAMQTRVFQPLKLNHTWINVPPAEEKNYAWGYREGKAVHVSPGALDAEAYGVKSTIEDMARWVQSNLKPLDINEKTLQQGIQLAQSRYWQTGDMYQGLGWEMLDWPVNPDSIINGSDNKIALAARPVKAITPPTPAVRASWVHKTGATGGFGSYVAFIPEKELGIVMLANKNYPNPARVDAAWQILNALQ
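Enzyme, pH 7.0 phosphate. Compound titrations were pre-incubated with AmpC for 15 min at room temperature before nitrocefin (stock 800 uM) addition; product formation was recorded at 480 nm every 20 s for 4 min.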
AmpC inh det: blocks E. coli AmpC beta-lactamase in presence of detergent | P00811 | purified AmpC, nitrocefin hydrolysis with detergent | Potency, µM (top dose mostly 28.7 µM), for the others: at the top dose activity change, negative = inhibition | hit rate 0.09% among 71,000 | AID 584; active means well fitted curve in the direction sought with a large enough effect; inconclusive means small, poorly fitted or top-dose-only effect; further: on the % scale 0 is the no-effect control and ±100 the full control effect
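E. coli AmpC (5.3 nM) in 20 mM phosphate pH 7.0 with 0.01% Triton X-100, preincubated 15 min RT with compound; nitrocefin (2 uL of 800 uM stock) hydrolysis followed by 480 nm absorbance every 20 s over 4 min.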
LT uptake inh: anthrax lethal toxin internalization inhibition; hit rate 0.67% among 70,000; Cells, anthrax lethal toxin internalization, FRET ratio (460/530); Potency, µM (series often up to 40 µM), without a hit: top-dose activity change, negative = inhibition, hits mostly inhibitors; further: on the % scale 0 is the no-effect control and ±100 the full control effect; nearly all actives have a fitted effect of over 50% in size
SmPrx2 inh: inhibitors of Schistosoma mansoni peroxiredoxin 2; S. mansoni Prx2 activity coupled to TGR/GSH (TGR is thioredoxin glutathione reductase), NADPH fluorescence loss, qHTS; Potency, µM; hit rate 0.07% among 65,000
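Coupled assay in which S. mansoni TGR passes NADPH reducing equivalents via glutathione to Prx2, which reduces H2O2. Compounds were preincubated 15 min at room temperature with 25 nM TGR/50 nM Prx2 mix. Kinetic NADPH fluorescence loss (ex 365/em 450 nm) was monitored.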
Numbers without * were called inactive; ! = repeats disagree; [ ] = remark or other dose. An excerpt weighted towards active compounds, which were near 2.4% of everything screened. Unless noted, the call rests on the fitted dose curve. Potency means the concentration at half of the fitted maximal effect.

For Cc1cc(CN2CCN(CCC#N)CC2)c(O)c(C2(C)CCCCC2)c1 the results were AmpC nodet inh 14.1%, AmpC inh det -8.2%, LT uptake inh 12.6µM* and SmPrx2 inh >57.
Screening CCCCNC(=O)c1cc2c(-c3ccc(Cl)cc3)nn(C)c2s1 returned AmpC nodet inh 25.6%, AmpC inh det 11.6% and LT uptake inh -5.3%.
C#CCN1C(C)=C(C(=O)OC)[C@@H](c2cccc([N+](=O)[O-])c2)C(C(=O)OCC)=C1C was read as AmpC nodet inh 22.5%, AmpC inh det 0.0%, LT uptake inh 2.7% and SmPrx2 inh >57.
For Nc1nc(SCc2ccccc2)ns1 the results were AmpC nodet inh -16.6%, AmpC inh det -3.7%, LT uptake inh inconclusive and SmPrx2 inh >57.
COc1ccccc1S(=O)(=O)Cc1ccc(C(=O)N2CCCC2)o1 was read as AmpC nodet inh 21.5%, AmpC inh det 11.1%, LT uptake inh 6.1% and SmPrx2 inh >57.
COc1ccc2c(c1)CCc1c(C(=O)NCCc3ccc(OC)c(OC)c3)noc1-2 was read as AmpC nodet inh 78.3%, AmpC inh det 0.3%, LT uptake inh -0.4% and SmPrx2 inh inconclusive.
Cc1cc2n(n1)C(c1ccsc1)Nc1ccccc1-2 (stereo not drawn) was read as AmpC nodet inh 10.3%, AmpC inh det -5.3%, LT uptake inh -7.9% and SmPrx2 inh >57.
For Cc1oc(C(C)(C)C)cc1C(=O)Nc1ccc2c(c1)OCCO2 the results were AmpC nodet inh 15.9%, AmpC inh det -2.0%, LT uptake inh inconclusive and SmPrx2 inh >57.
Screening Cc1cccc(NS(=O)(=O)c2cc(C(=O)OCC(=O)Nc3cc(C)on3)ccc2C)c1 returned AmpC nodet inh inconclusive, AmpC inh det -0.4%, LT uptake inh -23.8% and SmPrx2 inh >57.
For Cc1cccc(-c2nc(CS(=O)CC(=O)NCC3CCCO3)c(C)o2)c1 (stereo not drawn) the results were AmpC nodet inh 3.98µM*[single pt active], AmpC inh det 10.6%, LT uptake inh -5.1% and SmPrx2 inh >57.
For [O-][n+]1c(CN2CCCCC2)nc2cccc3c2c1-c1ccccc1-3 the results were AmpC nodet inh -17.4%[5.75 µM], AmpC inh det -3.3%[5.75 µM], LT uptake inh inconclusive and SmPrx2 inh >57.
`O=C(O)c1cccc(N=Nc2c(S(=O)(=O)O)ccc3c2C(=O)c2ccccc2C3=O)c1O` gave AmpC nodet inh -25.6%[5.75 µM], AmpC inh det -8.8%[5.75 µM], LT uptake inh -1.8%[8 µM] and SmPrx2 inh >57.
Screening N#Cc1c(NC(=O)Cn2c(=O)oc3ccccc32)oc(-c2ccccc2)c1-c1ccccc1 returned AmpC nodet inh 12.6µM*, AmpC inh det 0.8%, LT uptake inh 10µM* and SmPrx2 inh >57.
Screening CCNc1ncc2nc(C)c(=O)n(-c3ccc(OC)cc3)c2n1 returned AmpC nodet inh 14.6%, AmpC inh det -4.3%, LT uptake inh -29.1% and SmPrx2 inh >57.
`COc1cc(C(=O)OCC(=O)Nc2cc(C)on2)ccc1OCc1ccccc1Cl` gave AmpC nodet inh 12.6µM*, AmpC inh det -1.8%, LT uptake inh 2.3% and SmPrx2 inh >57.
O=[N+]([O-])c1ccc([C@@H](Nc2ccccc2)c2ccc3cccnc3c2O)cc1 was read as AmpC nodet inh -9.7%[5.75 µM], AmpC inh det -1.6%[5.75 µM], LT uptake inh -11.4%[8 µM] and SmPrx2 inh >57.
`CCOc1c(C(N)=O)c(-c2ccccc2)c2c(=O)[nH]c3ccccc3n12` gave AmpC nodet inh 12.6µM*, AmpC inh det 0.9%, LT uptake inh inconclusive and SmPrx2 inh >57.
For COC(=O)c1ccc(C(NC(=O)OCc2ccccc2)/C(F)=C/[C@@H](C)C(=O)Nc2ccc(OC)cc2)cc1 (stereo partly drawn) the results were AmpC nodet inh 7.7%, AmpC inh det 9.7% and LT uptake inh -8.0%.
Screening COc1cc(C(=O)O[C@@H]2CC(C)=CC[C@@]3(C)CC[C@](O)(C(C)C)[C@H]23)ccc1O returned AmpC nodet inh -15.0%, AmpC inh det -2.9%, LT uptake inh inconclusive and SmPrx2 inh >57.
CNc1sc(C(=O)c2cccs2)c(N)c1-c1nc2ccccc2s1 was read as AmpC nodet inh 12.6µM*[single pt active], AmpC inh det -2.0%, LT uptake inh inconclusive and SmPrx2 inh >57.
Cc1noc(C)c1S(=O)(=O)N(CC(=O)N1CCc2ccccc21)c1ccc(C(C)C)cc1 was read as AmpC nodet inh 3.98µM*[single pt active], AmpC inh det 14.3%, LT uptake inh -10.1% and SmPrx2 inh >57.
`CCOC(=O)N1CCN(c2c(N3CCc4ccccc43)c(=O)c2=O)CC1` gave AmpC nodet inh 3.98µM*[single pt active], AmpC inh det 14.1% and LT uptake inh inconclusive.
